Experimental findings from PubChem BioAssay are described below.

Broadly, the inhibition is the change of the read-out against control, counted positive when it falls.

Each structure is given as a SMILES string. Calls of active or inactive are those of the source.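 The calls were made as follows, unless noted: active = inhibition at or above 50% at 10 µM; inactive = inhibition below 50%.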

Assay [1] in a line: inhibitors of TNFa-induced NFkB p65 translocation, primary screen, imaging, HUVEC, MLSMR starter and 10KST1 sets (AID 438;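 active = inhibition above 20% together with a positive visual image hit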;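 also: compound added about 3h40 before a 20 min TNFalpha stimulation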;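 as to inhibition: signal is the nuclear over cytoplasmic p65 intensity ratio per well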). The following applies: HUVEC TNFa-induced p65 nuclear translocation; cell count: measured here: nuclei count (cytotoxicity indicator), at 2.08 µM; inhibition: at 2 µM, stronger effect = higher value, 0% TNFa-plus-vehicle, 100% no-TNFa wells.
Assay [2] in a line: reduction of polyQ htt aggregates in cells – imaging, exon1htt(103Q)mCFP cells, high-content imaging, primary screen (AID 483;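 active = visual image review flags a hit and inhibition of aggregation exceeds 20%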;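 also: compound exposure lasted 3 days before fixation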;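 as to nuclei count: percent of the per-plate median nuclei count of sample wells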). The following applies: exon1htt(103Q)mCFP cell line, aggregate imaging, at 2 µM; inhibition of aggregation: stronger effect = higher value; nuclei count: measured here: cell count, toxicity.
The nature of assay [3]: endothelial E-selectin expression blockers – imaging, HUVEC, immunofluorescence, MLSMR starter and 10KST1 sets, primary screen (AID 487;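 active = visually confirmed hit in the image check and inhibition above 20%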;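 as to inhibition: signal is fraction of cell area covered by stained E-selectin grains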;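 as to nuclei count: 100% = median nuclei count of all wells on the same plate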). The following applies: HUVEC TNFalpha-induced E-selectin immunofluorescence imaging, at 2 µM; inhibition: stronger effect = higher value; nuclei count: measured here: cell number, toxicity.
For assay [4], the target named is Voltage-gated potassium channel subunit beta-2 (Rattus norvegicus) (UniProt P62483). Kind of assay: inhibitors of rat Kvbeta2 reductase activity – biochemical, NADPH fluorescence, primary screen (AID 622;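 active = fluorescence slope higher than the sample average by over 3 SD, cut at about -0.22 in these data, passing the limit was not always enough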;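 also: slope of raw intensity against log time taken from 70 to 1610 s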). The following applies: recombinant KvBeta, 4-cyanobenzaldehyde reduction, at 10 µM, stronger effect = higher value.
Sequence of Voltage-gated potassium channel subunit beta-2 (Rattus norvegicus) (P62483 whole entry, looked up): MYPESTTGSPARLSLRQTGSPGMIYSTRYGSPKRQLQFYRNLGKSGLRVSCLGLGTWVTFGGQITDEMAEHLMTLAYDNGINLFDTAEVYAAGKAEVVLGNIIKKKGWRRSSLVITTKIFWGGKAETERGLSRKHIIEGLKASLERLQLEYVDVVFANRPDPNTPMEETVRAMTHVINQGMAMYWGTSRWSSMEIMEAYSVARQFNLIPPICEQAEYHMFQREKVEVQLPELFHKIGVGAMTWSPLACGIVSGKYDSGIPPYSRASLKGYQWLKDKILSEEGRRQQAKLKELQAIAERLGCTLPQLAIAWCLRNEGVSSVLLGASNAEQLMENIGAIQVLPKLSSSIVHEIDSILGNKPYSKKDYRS
For assay [5] the target is unchanged. Kind of assay: enhancers of rat Kvbeta2 NADPH turnover – biochemical, NADPH fluorescence, primary screen (AID 623;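 active = NADPH fluorescence slope more negative than the mean of all samples by about 3 SD, 99.7% confidence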;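 also: fluorescence intensity change per second fitted from 20 to 320 s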). The following applies: Recombinant KvBeta, NADPH fluorescence decrease slope, 10 min; at 10 µM; stronger effect = lower value.
The target of assay [6] is Alpha-2C adrenergic receptor (Homo sapiens) (UniProt P18825). Put plainly: compounds altering alpha2C-coupled GIRK flux – cell-based, HEK293 alpha2C/GIRK1/2, thallium flux, primary screen (AID 624;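 active = fluorescence slope after compound addition differing from the mean of all screened samples at 99.7% confidence, in either direction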;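 also: slope of fluorescence ratio to pre-addition baseline per second over 15 to 24 s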). The following applies: thallium flux BTC fluorescence, at 10 µM, actives lie on both sides.
Sequence of Alpha-2C adrenergic receptor (Homo sapiens) (P18825 whole entry, looked up): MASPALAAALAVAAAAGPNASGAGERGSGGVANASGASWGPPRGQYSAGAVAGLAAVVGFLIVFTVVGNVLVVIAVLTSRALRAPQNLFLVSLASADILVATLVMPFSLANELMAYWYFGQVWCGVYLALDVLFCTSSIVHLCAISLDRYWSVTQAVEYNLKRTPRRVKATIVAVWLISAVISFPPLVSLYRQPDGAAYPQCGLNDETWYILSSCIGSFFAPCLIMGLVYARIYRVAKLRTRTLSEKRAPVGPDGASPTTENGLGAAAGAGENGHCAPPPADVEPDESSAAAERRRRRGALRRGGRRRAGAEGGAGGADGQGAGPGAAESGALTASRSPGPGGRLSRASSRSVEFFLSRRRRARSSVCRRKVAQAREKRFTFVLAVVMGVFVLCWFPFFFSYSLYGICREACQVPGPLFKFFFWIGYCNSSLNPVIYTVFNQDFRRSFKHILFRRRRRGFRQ
A short description of assay [7]: blockers of RIG-like receptor reporter activation – cell-based, Sendai virus stimulus, luciferase, 10K MLSCN set, TLR/RLR signaling modifier project, primary screen (AID 602276).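 Also: firefly luciferase from ISG56 promoter only with Renilla not read in this screen; 0% = Sendai virus plus DMSO and 100% = medium plus DMSO without virus.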 The following applies: HEK293 RL24 IRF3 luciferase reporter, at 10 µM, stronger effect = higher value.
The nature of assay [8]: TLR3 IRF3 reporter activation blockers – cell-based, poly I:C stimulus, luciferase, 10K MLSCN set, primary screen (AID 602277;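 active = inhibition of the reporter signal at or above 50%; inactive = inhibition below 50%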). The following applies: HEK293-TLR3 RL24 IRF3 luciferase reporter, at 10 µM, stronger effect = higher value.

`COc1ccc2c(c1)C(C)=CC(C)(C)N2C(=O)CSc1nnc(-c2ccc(C)cc2)o1`: in assay [1], the cell count turned out to be 362. The inhibition in assay [1] was 12.5% (inactive); in assay [3] it was 14.4% (inactive); in assay [7], -7.74% (inactive); in assay [8] it was 17.4% (inactive). Also, in assay [2], the inhibition of aggregation was 8.3% (inactive). For the same molecule, the nuclei count in assay [2] is 106%; in assay [3], 117%. Moreover, the fluorescence slope in assay [4] was -0.451 (inactive). In assay [5], the NADPH fluorescence slope was 4.8e-05 (inactive). The slope in assay [6] is 0.00352 (inactive).

`Cc1cc(C(F)(F)F)nn1Cc1ccc(C(=O)NCc2ccco2)o1`: in assay [1], the cell count was determined as 597. The inhibition is -2.1% (inactive) in assay [1], -36% (inactive) in assay [3], -1.39% (inactive) in assay [7] and -36.9% (inactive) in assay [8]. In assay [2], the inhibition of aggregation was 2% (inactive). Further, the nuclei count was 106% in assay [2] and 108% in assay [3]. In assay [4], the fluorescence slope is -0.568 (inactive). Further, the NADPH fluorescence slope in assay [5] was -2.7e-05 (inactive). Besides, the slope in assay [6] was 0.00427 (inactive).

Turning to `O=S(=O)(NCc1cn2ccsc2n1)c1ccc2c(c1)OCCO2`, in assay [1], the cell count worked out at 600. Also, the inhibition in assay [1] is 8.2% (inactive); in assay [3] it was 51.6% (inactive); in assay [7] it was 5.63% (inactive); in assay [8] it was 11.2% (inactive). Besides, the inhibition of aggregation in assay [2] was -3.9% (inactive). For the same molecule, the nuclei count in assay [2] stood at 71%; in assay [3], 72.2%. Moreover, the fluorescence slope in assay [4] was -0.502 (inactive). Also, the NADPH fluorescence slope in assay [5] is -3.9e-05 (inactive). Further, the slope in assay [6] is 0.00564 (inactive).

On to `COc1ccccc1NC1=NC(c2ccc(Cl)cc2)N=C(N)N1` (centres undefined), for which the cell count in assay [1] was found to be 395. In addition, the inhibition in assay [1] was 5.2% (inactive); in assay [3], -308% (inactive); in assay [7], 29.3% (inactive); in assay [8], 49.9% (inactive). Also, in assay [2], the inhibition of aggregation is -17.1% (inactive). Also, the nuclei count in assay [2] amounted to 35.1%; in assay [3] it was 124%. For the same molecule, the fluorescence slope in assay [4] is -0.299 (inactive). Moreover, the NADPH fluorescence slope in assay [5] was -4.5e-05 (inactive). Besides, in assay [6], the slope is 0.0046 (inactive).

`Cc1nc2ncnn2c(Nc2ccc3c(c2)OCCO3)c1C`: the cell count in assay [1] turned out to be 233. The inhibition is -9.3% (inactive) in assay [1], -57.1% (inactive) in assay [3], 9.15% (inactive) in assay [7] and -0.101% (inactive) in assay [8]. Further, the inhibition of aggregation in assay [2] is 1.4% (inactive). In addition, the figures for the nuclei count in assay [2] and in assay [3] were 87.4% and 97.7%, respectively. In assay [4], the fluorescence slope is -0.614 (inactive). Further, the NADPH fluorescence slope in assay [5] is -4.3e-05 (inactive). In assay [6], the slope was 0.00442 (inactive).

Regarding `CCOc1ccc(S(=O)(=O)N2CCN(C(=O)c3cccn3C)CC2)cc1`, the cell count in assay [1] worked out at 431. For the same molecule, the inhibition in assay [1] is 2% (inactive); in assay [3], -88.3% (inactive); in assay [7] it was 13.9% (inactive); in assay [8], 19.3% (inactive). Further, the inhibition of aggregation in assay [2] is -7.2% (inactive). Also, the nuclei count in assay [2] was found to be 95.6%; in assay [3], 105%. The fluorescence slope in assay [4] is -0.502 (inactive). In addition, the NADPH fluorescence slope in assay [5] is -9e-06 (inactive). In addition, the slope in assay [6] is 0.00499 (inactive).

For `CCC(Sc1nc2sc(C(=O)OC)c(C)c2c(=O)n1N)C(=O)NCC1CCCO1` (centres undefined), the cell count in assay [1] was 477. Moreover, the inhibition was 7.5% (inactive) in assay [1], 12% (inactive) in assay [3], 7.5% (inactive) in assay [7] and 11.6% (inactive) in assay [8]. Also, the inhibition of aggregation in assay [2] was -2.8% (inactive). Further, the nuclei count came out at 117% in assay [2] and 98.2% in assay [3]. For the same molecule, the fluorescence slope in assay [4] is -0.592 (inactive). Further, in assay [5], the NADPH fluorescence slope is -6.1e-05 (inactive). The slope in assay [6] was 0.00714 (inactive).

Take `CS(=O)(=O)NCCSCc1c(F)cccc1Cl`: the cell count in assay [1] was 270. Moreover, the inhibition in assay [1] is 5.5% (inactive); in assay [3] it was -41.6% (inactive); in assay [7], 2.63% (inactive); in assay [8], 0.999% (inactive). In addition, the inhibition of aggregation in assay [2] is 0% (inactive). The nuclei count in assay [2] stood at 106%; in assay [3] it was 96.6%. For the same molecule, in assay [4], the fluorescence slope was -0.527 (inactive). The NADPH fluorescence slope in assay [5] is -2.1e-05 (inactive). Moreover, the slope in assay [6] is 0.00448 (inactive).

Regarding `COC(=O)CC1C(=O)NCCN1C(=O)NC1CCCCC1` (centres undefined), the cell count in assay [1] is 714. For the same molecule, the inhibition in assay [1] was -4.5% (inactive); in assay [3], -116% (inactive); in assay [7] it was -2.45% (inactive); in assay [8] it was 2.41% (inactive). In assay [2], the inhibition of aggregation was -18.8% (inactive). In addition, the nuclei count in assay [2] and in assay [3] was 110% each time. In addition, the fluorescence slope in assay [4] was -0.559 (inactive). Moreover, the NADPH fluorescence slope in assay [5] was -1.3e-05 (inactive). For the same molecule, the slope in assay [6] is 0.0059 (inactive).

Turning to `C=CCN=C1SCC(=O)N1S(=O)(=O)c1ccc(C)cc1`, the cell count in assay [1] is 342. In addition, the inhibition was -0.2% (inactive) in assay [1], -135% (inactive) in assay [3], 5.91% (inactive) in assay [7] and 11.1% (inactive) in assay [8]. Moreover, the inhibition of aggregation in assay [2] was 3.3% (inactive). Further, the nuclei count in assay [2] was determined as 91.1%; in assay [3], 124%. The fluorescence slope in assay [4] was -0.364 (inactive). Further, the NADPH fluorescence slope in assay [5] was -6.1e-05 (inactive). Besides, the slope in assay [6] was 0.00404 (inactive).

Turning to `O=c1[nH]c(SCc2ccccc2Cl)nc2c1CCCC2`, the cell count in assay [1] is 447. The inhibition in assay [1] was -14.3% (inactive); in assay [3] it was -49.4% (inactive); in assay [7] it was 10.6% (inactive); in assay [8], 4.88% (inactive). Also, in assay [2], the inhibition of aggregation is 36.1% (inactive). For the same molecule, the nuclei count in assay [2] was found to be 77.2%; in assay [3] it was 111%. In addition, in assay [4], the fluorescence slope was -0.295 (inactive). In assay [5], the NADPH fluorescence slope is -2.4e-06 (inactive). Moreover, the slope in assay [6] was 0.00421 (inactive).

Take `CC(C)(C)NC(=O)NC(=O)COc1ccccc1C#N`: the cell count in assay [1] was determined as 432. The inhibition in assay [1] was -28.2% (inactive); in assay [3], -27% (inactive); in assay [7], 2.8% (inactive); in assay [8] it was -67.2% (inactive). Moreover, the inhibition of aggregation in assay [2] was -6.3% (inactive). Also, the nuclei count came to 108% in assay [2] and 139% in assay [3]. Besides, the fluorescence slope in assay [4] is -0.591 (inactive). Also, the NADPH fluorescence slope in assay [5] is 8.6e-06 (inactive). For the same molecule, the slope in assay [6] is 0.0068 (inactive).

In the case of `CCN1CCN(C(c2ccc(F)cc2)c2nnnn2Cc2cccs2)CC1` (centres undefined), the cell count in assay [1] amounted to 605. The inhibition is -8.6% (inactive) in assay [1], -35.5% (inactive) in assay [3], 4.23% (inactive) in assay [7] and 21.4% (inactive) in assay [8]. In assay [2], the inhibition of aggregation is 1.9% (inactive). Besides, the figures for the nuclei count in assay [2] and in assay [3] were 48.7% and 96.1%, respectively. In addition, the fluorescence slope in assay [4] was -0.339 (inactive). In addition, the NADPH fluorescence slope in assay [5] was 1.5e-05 (inactive). Further, the slope in assay [6] was 0.00582 (inactive).

In the case of `CCN(CC)C(=O)C1CCCc2c1[nH]c1ccc(Cl)cc21` (centres undefined), the cell count in assay [1] is 674. In addition, the inhibition in assay [1] was -18.9% (inactive); in assay [3], -47.8% (inactive); in assay [7], -47.5% (inactive); in assay [8], -12.1% (inactive). Further, in assay [2], the inhibition of aggregation was -0.9% (inactive). In addition, the nuclei count in assay [2] came out at 109%; in assay [3], 104%. For the same molecule, the fluorescence slope in assay [4] was -0.539 (inactive). Moreover, the NADPH fluorescence slope in assay [5] was -3.5e-05 (inactive). Besides, in assay [6], the slope was 0.00741 (inactive).
